# The panel holds about 83,000 compounds, 20% with a hit somewhere; the sample as a whole holds those more often.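 Cells were grown in 96-well plates and exposed to the test compound at a single concentration for 48 hours; results are reported as percent growth, with values below 10 considered active.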 Unmarked numbers belong to inactive results. Calls of active or inactive are those of the source.
# Test system: MDA-MB-468 breast
# Assay: NCI-60 one-dose screen, 48 h (100 = growth as untreated, 0 = no growth, -100 = all killed)
# Conditions: 10 µM unless noted
row,Structure (SMILES),growth
1,CCNC(=O)Oc1ccc(/C(=C(/C)Cc2ccc(OC)cc2)c2ccc(OCCN3CCCCC3)cc2)cc1,42.4%
2,NC(=O)N/N=C\c1ccco1,119%
3,O=C(c1cc2ccccc2o1)c1nn(-c2ccccc2)/c(=N/N=Cc2cn(-c3ccccc3)nc2-c2cc3ccccc3oc2=O)s1,105%
4,Cc1ccc(-c2nc3ccc(Cl)cc3c(=O)n2N2C(=O)CSC2c2ccccc2Cl)cc1 (configuration not stated),107%
5,CCN(CC)CCCNc1nc(C)cc(Nc2ccc3nc(C)cc(N)c3c2)n1,117%
6,Cc1cc(C)c(S(=O)(=O)Oc2ccccc2[N+](=O)[O-])c(C)c1,-0.215% (active)
7,CC(C)(C)CC(C)(C)n1nnnc1C(Nc1nccs1)c1cc2cccc3ccc4cccc1c4c32 (configuration not stated),-33.3% (active)
8,O=c1ccn(C2CC(O)C(O)C(CO)O2)c(=O)[nH]1 (configuration not stated),149%
9,NCCNc1nc2ccccc2c2c(=O)c3cc(F)cc(Cl)c3sc12,-12.5% (active)
10,O=C(CCCCC(=O)Nc1ccc2c(c1)/C(=C/c1ccc[nH]1)C(=O)N2)NO,49%
11,COc1cccc2c1C(=O)c1c(O)c3c(c(O)c1C2=O)C[C@@](O)(C(C)=O)C[C@@H]3O[C@H]1C[C@H](N)[C@H](O)[C@H](C)O1,-72.5% (active)
12,CNC(=O)c1ccccc1Oc1nc(Nc2cc(OC)c(OC)c(OC)c2)ncc1Br,49.6%
13,Cc1ccc(S(=O)(=O)Oc2ccc3c4c(c(=O)oc3c2)CCCCC4)cc1,35.5%
14,Cn1cc(-c2csc(-c3cn(CCO)c4ccc(F)cc34)n2)c2cccnc21,-16.5% (active)
15,COC(=O)c1c2c(c(C)[n+]([O-])c1C)C(=O)C(NCc1ccc(F)cc1)=CC2=O,-9.79% (active)
16,CCC(C)CC(C)C(=O)c1c(O)ccn(O)c1=O (configuration not stated),13.8%
17,COc1cc(NCCN=C(N)NC(N)=NC(C)C)c2ncccc2c1,-46.5% (active)
18,COC(=O)/C=C/c1cc(O)c2oc(-c3ccc(O)c(O)c3)c(C(=O)OC)c2c1,26.7%
19,Cc1cc(C)c2c(n1)sc1c(Nc3ccc(O)cc3)ncnc12,23.8%
20,CCN(CC)CCOC(=O)C(c1ccccc1)(c1ccccc1)C(C)C,80%
21,CSCCC(NC(=O)C(Cl)Cl)C(=O)O (configuration not stated),94.6%
22,Cc1c(Nc2nnc(SCC(=O)Nc3sc4c(c3C#N)CCCC4)s2)c(=O)n(-c2ccccc2)n1C,107%
23,C=C(C)[C@@H]1CC[C@]2(C(N)=O)CC[C@]3(C)[C@H](CC[C@@H]4[C@@]5(C)CC[C@H](OCCC#N)C(C)(C)[C@@H]5CC[C@]43C)[C@@H]12,72.2%
24,CN(CCC(=O)/C(=C\c1ccccc1)c1ccc(Cl)cc1)Cc1ccccc1,-35.2% (active)
25,c1ccc(-c2nc3sc(-c4ccccc4)cn3n2)cc1,85.2%
26,CCC(C)Nc1ccc(NC(C)CC)cc1 (configuration not stated),8.07% (active)
27,Nc1ncnc2c1c(-c1ccc(Oc3ccccc3)cc1)nn2C[C@@H]1SSC[C@H]1O,-0.15% (active)

# From PubChem BioAssay (NCI)
